Laboratory results: article PMC5540273 (PLoS ONE, 2017)
Where “and” joins values, the source holds several entries; their conditions need not be identical. Equal values may be shown once. Read-outs that look alike come from different tables or passages of the source.

What was measured:
[1] = tested on: GRK1; details: concentration: 1 μM, replicates: in singlicate, n = 1
[2] = tested on: T1, GRK2; details: concentration: 1 μM, replicates: in singlicate; n = 1
T1 construct: gene ADRBK1

[3] = tested on: T2, GRK3; details: concentration: 1 μM, replicates: in singlicate, n = 1
T2 construct: gene ADRBK2

[4] = tested on: GRK4; details: concentration: 1 μM, replicates: in singlicate, n = 1
[5] = tested on: GRK7; details: concentration: 1 μM, replicates: in singlicate; n = 1
[6] = tested on: GSK3A; details: concentration: 1 μM, replicates: in singlicate, n = 1
[7] = tested on: GSK3B; details: concentration: 1 μM, replicates: in singlicate, n = 1
[8] = tested on: T3, HASPIN; details: concentration: 1 μM, replicates: in singlicate, n = 1
T3 construct: gene GSG2

[9] = tested on: HCK; details: concentration: 1 μM, replicates: in singlicate, n = 1
[10] = tested on: HIPK1; details: concentration: 1 μM, replicates: in singlicate, n = 1
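Note: KINOMEscan kinase panel screen.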

Structure (SMILES) | %Inh [1] [%] | %Inh [2] [%] | %Inh [3] [%] | %Inh [4] [%] | %Inh [5] [%] | %Inh [6] [%] | %Inh [7] [%] | %Inh [8] [%] | %Inh [9] [%] | %Inh [10] [%] | %Inh ([1]; 1 µM) | %Inh ([3]; 1 µM) | %Inh ([4]; 1 µM) | %Inh ([6]; 1 µM) | %Inh ([7]; 1 µM) | %Inh ([8]; 1 µM) | %Inh ([9]; 1 µM) | %Inh ([10]; 1 µM)
CCc1nc(-c2cccc(C)c2)c(-c2ccnc(NC(=O)c3ccccc3)c2)s1 | 0 | 25 | 7 | 0 | 17 | 0 | 0 | 0 | 27 | 25 |  |  |  |  |  |  |  | 
CCC(CC)(CC)n1cnc2c(N)ncnc21 [SKF-97620] | 40 | 16 | 0 | 8 | 14 | 0 | 35 | 9 | 9 | 17 |  |  |  |  |  |  |  | 
COc1ccc(-c2oc3ncnc(N)c3c2-c2ccc(OC)cc2)cc1 [SB-589132] | 0 | 0 | 70 | 9 | 0 | 15 | 0 | 64 | 14 | 0 |  |  |  |  |  |  |  | 
Fc1ccc(Nc2nccc(-c3c(-c4ccc(Cl)cc4)nn4ncccc34)n2)cc1F [GW829058] | 22 | 11 | 18 | 21 | 35 | 0 | 31 | 37 | 15 | 33 |  |  |  |  |  |  |  | 
COc1ccc(-c2nc3n(c2-c2ccncc2)CCC3)cc1 [SKF-104493] |  | 0 |  |  | 0 |  |  |  |  |  | 11% and 12% | 5% and 0% | 27% and 2% | 0% and 17% | 27% and 1% | 28% and 0% | 10% and 0% | 8% and 0%
